# TDP1 cell CPT: growth inhibition of DT40 Tdp1-/-;hTDP1 cells with camptothecin (screen for TDP1 inhibitors). chicken DT40 Tdp1-/-;hTDP1 cells + 20 nM CPT, ATP luminescence, 48 h. 12% of 420,000 active. Potency, µM (series often up to 46.2 µM), inactives show at the highest dose activity change, negative = growth inhibition, usual class: inhibitors; further: potency means the concentration at half of the fitted maximal effect; nearly all actives have a fitted effect of over 55% in size
#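 Chicken DT40 Tdp1-/- cells complemented with human TDP1, 400 cells/well, exposed to compounds plus 20 nM camptothecin for at least 48 h at 37 C; viability read as ATP content by CellTiter-Glo luminescence.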
# HT1080NT lethal: kills 2HG-producing HT-1080-NT fibrosarcoma cells; 1.6% of 360,000 active; Potency, µM (doses to about 46.1 µM), for inactives: top-dose activity, negative = less viability, most hits filed as cytotoxic; HT-1080-NT fibrosarcoma viability, CellTiter-Glo ATP luminescence, 48 h;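 further: NT is the 2HG producing partner of a matched IDH1 knockdown line; potency means the concentration at half of the fitted maximal effect; 0% = DMSO-treated cells and -100% = media-only wells without cells; nearly all actives have a fitted effect of over 55% in size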
#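 HT-1080-NT fibrosarcoma cells (2HG-overproducing), 750 cells/well in RPMI with 5% FBS, dosed after 2 h and incubated 48 h at 37C. CellTiter-Glo luminescence normalized to DMSO and no-cell wells; concentration-response curves fitted and classed.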
# 12-LOX inh: blocks human arachidonate 12S-lipoxygenase | P18054 | purified 12hLO, xylenol orange hydroperoxide absorbance | Potency, µM (highest dose often 108 µM), without a hit: at the highest dose activity change, negative = inhibition, actives largely listed as inhibitors | 1.1% of 580,000 active | AID 1671190; further: potency means the concentration at half of the fitted maximal effect
# Target sequence (P18054 whole entry, looked up): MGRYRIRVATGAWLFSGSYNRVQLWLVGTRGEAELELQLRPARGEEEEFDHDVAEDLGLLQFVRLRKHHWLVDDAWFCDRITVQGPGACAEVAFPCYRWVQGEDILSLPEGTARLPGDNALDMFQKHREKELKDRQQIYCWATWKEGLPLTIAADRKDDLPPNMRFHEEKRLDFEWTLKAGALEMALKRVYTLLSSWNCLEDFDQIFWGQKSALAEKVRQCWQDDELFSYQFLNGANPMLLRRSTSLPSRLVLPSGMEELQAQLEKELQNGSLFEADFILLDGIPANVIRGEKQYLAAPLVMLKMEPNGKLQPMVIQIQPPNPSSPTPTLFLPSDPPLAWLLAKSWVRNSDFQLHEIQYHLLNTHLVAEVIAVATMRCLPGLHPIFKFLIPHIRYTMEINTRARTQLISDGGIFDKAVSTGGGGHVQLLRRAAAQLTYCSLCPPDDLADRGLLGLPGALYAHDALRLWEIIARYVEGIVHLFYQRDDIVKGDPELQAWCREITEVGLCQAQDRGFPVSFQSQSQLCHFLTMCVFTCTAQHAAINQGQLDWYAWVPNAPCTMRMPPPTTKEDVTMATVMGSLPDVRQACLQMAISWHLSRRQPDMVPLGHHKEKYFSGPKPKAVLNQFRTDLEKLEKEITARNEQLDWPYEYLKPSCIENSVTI
#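 Hydroperoxide product was detected by ferrous iron/xylenol orange as the 573 to 405 nm absorbance ratio. Arachidonic acid at 40 uM (final) was turned over for 30 min at room temperature by 150 nM human 12hLO, pH 7.0 Hepes buffer, after 15 min compound preincubation.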
# TDP1 cell noCPT: qHTS for Inhibitors of human tyrosyl-DNA phosphodiesterase 1 (TDP1): qHTS in cells in absence of CPT; 15% of 420,000 active; Potency, µM (titrated, usually from 46.2 µM), without a hit: top-dose activity change, negative = growth inhibition, actives largely listed as inhibitors; DT40 Tdp1-/- hTDP1 cells, no CPT, ATP luminescence, 48 h; further: potency means the concentration at half of the fitted maximal effect; nearly all actives have a fitted effect of over 55% in size
#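 DT40 Tdp1-/-;hTDP1 cells, no CPT (DMSO vehicle only), 400 cells/well; compounds pin-transferred; ≥48 hr, 37 °C; CellTiter-Glo 30 min RT dark, luminescence read.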
# HT1080 IDH1KD tx: HT-1080 IDH1 knockdown cell toxicity (counter line); HT-1080 IDH1 knockdown viability, ATP luminescence, 48 h; Potency, µM (doses to about 46.1 µM), inactives show top-dose activity, negative = toxicity, actives largely listed as cytotoxic; 2% of 360,000 active;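 further: potency means the concentration at half of the fitted maximal effect; 0% = DMSO wells and -100% = cell-free medium wells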
#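 In this qHTS, HT-1080 cells depleted of IDH1 are exposed for 48 h at 37 °C to compound titrations. Toxicity is scored from CellTiter-Glo luminescence, with DMSO as full viability and medium alone as none.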
# IL1B secr inh: inhibitors of inflammasome signaling (IL-1 beta secretion) | AID 743279 | 4.7% of 360,000 active | activity change, % at 57.5 µM | THP-1 LPS/ATP IL-1B secretion, AlphaLISA, 16 h; hits give low values; in the data active means activity change below about -50%; inconclusive means mostly about -30% to -49%
#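 THP-1 cells pretreated 1 hr with compounds (up to 57.5 uM final), then stimulated with LPS (250 ng/mL final) plus ATP (1.25 mM final); secreted IL-1B measured by AlphaLISA after 16 hr, decreased signal indicating inhibition.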
# Active calls of the source: *; ? = inconclusive; nt = no result shown; ! = not active in a repeat; [ ] = another dose, or the depositor's remark. The sample as a whole holds a higher share of hits than the screen did. Unless noted, the call rests on the fitted dose curve; in most records, active means well fitted curve in the direction sought with a large enough effect; inconclusive means small, poorly fitted or top-dose-only effect, or another doubt; inactive means no such curve, though single readings can be large; an effect the other way counts as inactive or inconclusive. Unless noted, on the % scale 0 is the no-effect control and ±100 the full control effect.
SMILES,TDP1 cell CPT,HT1080NT lethal,12-LOX inh,TDP1 cell noCPT,HT1080 IDH1KD tx,IL1B secr inh
CCCNC(=O)C(Cc1ccccc1)NC(=O)c1ccccn1 (stereo not given),-19.9%,3.2%,8.4%,-20.3%,16.9%,1.4
COc1ccc(C(=O)CSc2nnc(CNc3ccc(C)cc3C)n2Cc2ccco2)cc1,18.4µM*,-5.9%,-11.3%,23.1µM*,-17.2%,?
Brc1ccc2nc(-c3ccco3)c(CC3CCCCC3)n2c1,?,-25.4%,15.8µM*,?,?,-4.6
CCn1c2ccccc2c2cc(NC(=O)CSc3nnc(-c4cccc(C)c4)o3)ccc21,?,-2.6%,-7.0%,?,-2.2%,0.0
COC[C@H]1CCCN1C(=O)[C@@H](C)C1CC[C@@]2(C)CC[C@H](NC(=O)c3ccc(C#N)cc3)[C@@H](C)[C@@H]2[C@H]1O (stereo not given in full),nt,nt,46.4%,nt,nt,nt
Cc1ccc(-c2onc(C)c2C)cc1S(=O)(=O)NC1CCCCC1,?,nt,-31.2%,25.9µM*,nt,nt
Cc1cc(C)c(N=Cc2c(O)n(-c3nccs3)c(=O)c3ccccc23)c(C)c1,?,3.7%,3.5%,16.4µM*,-2.6%,?
COC(=O)C(C)N(C(=O)c1ccc(C(=O)c2ccccc2)cc1)c1c(C)cccc1C (stereo not given),12.6µM*,5.1%,-5.4%,20µM*,?,-7.1
COc1ccc(-c2noc(CN(C)Cc3ccccc3)n2)cc1,-15.7%,9.1%,-2.4%,18.4µM*,6.7%,23.5
CCCC(=O)NC(Nc1cc(C(F)(F)F)ccc1Cl)C(Cl)(Cl)Cl (stereo not given),18.4µM*,?,-14.2%,18.4µM*,?,-3.2
CCc1ccc(NC(=O)CCn2cnc3ccccc3c2=O)cc1,-3.9%,nt,?,-20.0%,nt,nt
COc1ccc(C(=O)Nc2ccc(C)cc2C(=O)c2ccccc2)cc1,-8.7%,-0.7%,-5.2%,-20.8%,-0.8%,-73.5*
CCCCn1c(SCC(=O)c2cc(OC)ccc2OC)nc2cc(S(N)(=O)=O)ccc21,0.2%,-7.5%,55.3%,-19.3%,-3.1%,19.6
CCCCn1c(SCC(=O)NC2CC2)nc2cc(C(=O)OC)ccc2c1=O,-15.4%,9.5%,-3.9%,-22.4%,3.3%,22.9
O=C(COc1ccccc1)NCC(=O)N/N=C/c1cc(Br)ccc1OCc1ccccc1,23.1µM*,-22.1%,-0.1%,16.4µM*,?,-52.6*
Cc1ccc(C)c(OCCC(=O)N2CCN(S(=O)(=O)c3cc(C)ccc3C)CC2)c1,?,-3.9%,?,?,-1.2%,-4.2
CCOc1ccc(-n2nc(CO)c(C(=O)NCc3cccs3)n2)cc1,?,nt,-18.2%,16.4µM*,nt,nt
O=C1Cc2cc(-c3csc(NC4CC4)n3)ccc2N1,nt,nt,39.8µM*,nt,nt,nt
CC(C)N(C(=O)Cn1cc(S(=O)(=O)Cc2ccc(Br)cc2)c2ccccc21)C(C)C,23.1µM*,nt,0.0%,16.4µM*,nt,nt
CCn1c(NC(=O)c2cccc(Cn3cc(Cl)cn3)c2)nc2ccccc21,14.6µM*,-23.3%,44.6%,14.6µM*,-17.8%,36.3
COCc1[nH]nc2c1C(c1ccc(OC)c(OC)c1)C(C#N)=C(N)O2 (stereo not given),-0.5%,6.4%,45.2%,-15.5%,7.3%,?
O=C(CSCc1ccc(F)cc1)N1CCN(c2ccc(F)cc2)CC1,?,1.1%,7.4%,12.6µM*,-12.7%,-14.2
COc1ccc(Cl)cc1NC(=O)CN(C)CC(=O)Nc1ccc(S(N)(=O)=O)cc1,-2.8%,-9.7%,8.2%,-9.7%,-9.1%,-18.4
Cc1ccc(NCc2nnc(SCC(=O)NCc3ccco3)n2CC2CCCO2)c(C)c1 (stereo not given),-15.8%,3.2%,-0.5%,-19.2%,1.0%,-17.5
O=C(c1ccccc1)N(CCCl)C(=O)N(CCCl)C(=O)c1ccccc1,?,-1.1%,10µM*,?,7.6%,-2.8
SMILES,TDP1 cell CPT,HT1080NT lethal,12-LOX inh,TDP1 cell noCPT,HT1080 IDH1KD tx,IL1B secr inh
CCCc1cc(=O)oc2cc(OCC(=O)NCCCn3ccnc3)c(Cl)cc12,-25.8%,4.7%,0.6%,-27.6%,16.5%,?
C=CCn1c(SCC(=O)Nc2cccc(S(N)(=O)=O)c2)nnc1C1CCCCC1,-20.8%,3.2%,10.7%,-1.6%,-1.3%,15.7
O=C1N(c2ccccc2)c2ccccc2C12CCN(Cc1ccccc1)C2 (stereo not given),nt,nt,4.8%[6.33 µM],nt,nt,nt
CCOC(=O)c1cc(-c2ccc(OC)cc2)n(CCC(=O)NCc2ccc(OC)cc2)c1C,?,nt,0.0%,18.4µM*,nt,nt
C/[N+]([O-])=C/c1c(OCc2ccccc2)ccc2ccccc12,-0.9%,-0.3%,nt,23.1µM*,-2.7%,-11.2
CCS(=O)(=O)c1ncc(Cl)c(C(=O)N2CCN(c3cccc(Cl)c3)CC2)n1,0.259µM*,nt,0.5%,0.206µM*,nt,nt
Cc1c(Cl)cccc1NC(=O)CNC(=O)C1CCN(C(=O)Nc2ccccc2)CC1,-16.9%,9.3%[9.24 µM],-1.1%,16.6%,5.8%,1.0
Cc1cccc2cc(CN(Cc3ccc(F)cc3)C(=O)N(C)C)c3nnnn3c12,23.1µM*,-15.2%,0.0%,20.6µM*,1.8%,0.5
CCCCNc1nc(-c2ccc(NC(=O)CC)cc2)cs1,nt,nt,-12.0%,nt,nt,nt
Cc1nn2c(NCCOCCO)c3c(nc2c1-c1ccccc1)CCCC3,-13.4%,-10.0%,nt,?,-1.1%,?
Cc1ccc(C)c(CN2C(=O)c3ccccc3S(=O)(=O)c3ccc(C(=O)N4CCN(C)CC4)cc32)c1,-0.1%,-2.3%,-3.0%,-29.5%,2.1%,0.2
Cc1cccc(OCCCSc2nc3ccc(C)cc3[nH]2)c1,?,6.4%,0.0%,?,7.3%,-72.2*
CN(C)C(CNC(=O)c1cc(S(=O)(=O)N2CCOCC2)ccc1Cl)c1cccs1 (stereo not given),?,5.0%,30.9%,20.6µM*,2.0%,29.4
Cc1ccccc1C(=O)N(Cc1nc(-c2ccc(Cl)cc2)no1)C(C)C,14.6µM*,nt,?,20.6µM*,nt,nt
c1csc(CN2CCOCC2)c1,-1.9%,-2.0%,-25.8%,-2.2%,3.2%,-10.9

# Screens from PubChem BioAssay.
